Source: PubChem
This is one part of a sample in which hits are shown more often than they occur.
mHTT-CaM PPI inh = inhibitors of human mutant huntingtin-calmodulin interaction; AlphaScreen His-mHTT/GST-CaM binding, luminescence; inhibition, % at 15 µM; 190,000 compounds, 3.6% hits; AID 1671202;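 further: 0% = both proteins with DMSO and 100% = one protein alone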
Pf apPOL block = Pf-apPOL DNA polymerase inhibition; Recombinant Pf-apPOL, molecular beacon fluorescence, 1.5 h; inhibition, % at 10 µM; 210,000 compounds, 0.25% hits; AID 1794808
* marks the source's active call; other numbers are inactive results; nt = no result given; ! = not confirmed by another sample. No stated cut-off is given here; in the data, active means inhibition above about 50%; inactive means the rest.

SMILES | mHTT-CaM PPI inh | Pf apPOL block
O=C1CC(NCc2ccccn2)C(=O)N1c1ccc(F)cc1 (stereo not drawn) | 100.3* | -1.6
Cc1ccc(OCC(=O)N2CCN(S(=O)(=O)c3ccc(C)cc3)CC2)cc1 | -5.1 | -7.8
CSC1=N/C(=C\c2ccc(N(C)C)cc2)C(=O)S1 | 23.0 | -6.8
O=C(Nc1ccc2c(c1)OCCO2)C1CCCN(c2cnn(Cc3ccccc3)c(=O)c2)C1 (stereo not drawn) | 34.5 | -4.0
C=CCNC(=O)c1cnn2c(C(F)(F)F)cc(-c3ccccc3)nc12 | 51.0* | -4.4
C=CCc1cc(OC)ccc1OCC(O)CN1CCN(c2ccc(OC)cc2)CC1 (stereo not drawn) | 50.4*! | -3.0
O=C(c1ccccc1)N1CCC(CCNS(=O)(=O)c2ccc(F)cc2)CC1 | 25.9 | -1.6
CC(C)C1C(=O)N(Cc2cn(CCC3OCCO3)nn2)CCS(=O)(=O)N1Cc1ccc(-c2ccccc2)cc1 (stereo not drawn) | 43.6 | -15.2
O=C(c1nn2c(c1Cl)NC(c1ccccc1)CC2C(F)(F)F)N1CCCCCC1 (stereo not drawn) | 50.0 | -1.5
Cc1ccc2ncnc(NCc3ccccc3)c2c1 | 1.2 | -5.8
O=C(Cc1ccccc1F)N1CCC(COc2ccccc2C(=O)N2CCOCC2)CC1 | 4.9 | -11.6
CC1(C)CC(=O)C2=C(C1)OC(N)=C(C#N)C2c1ccc(Br)cc1 (stereo not drawn) | 4.2 | -5.3
O=C(Nc1nc(-c2nc3ccccc3s2)cs1)c1ccno1 | -8.0 | 5.1
CC(Nc1cc(N2CCN(C(=O)c3ccco3)CC2)ccc1[N+](=O)[O-])c1ccccc1 (stereo not drawn) | 56.4* | -4.3
O=C(Cc1ccccc1F)N1CCC(COc2ccccc2C(=O)N2CCCCC2)CC1 | 1.2 | 70.6*
Cc1c(C(=O)N2CCN(c3ccccc3)CC2)sc2nc(-c3ccccc3)cn12 | 7.0 | -0.4
CCCCCCCCCn1c[n+](CCCCCCCCC)c2cc(C)c(C)cc21 | 100.2* | nt
COCCN=C1Nc2ccccc2NC12CCCN(C(=O)c1n[nH]c3c1CCCC3)C2 (stereo not drawn) | -1.7 | -1.8
O=C(NC1CCCCCC1)c1ccccc1F | -1.7 | -6.1
O=C(NCC1CCN(C(=O)Nc2ccc(F)cc2)CC1)Nc1cccs1 | 7.1 | -6.6
O=C(CSC1CCCC1)N1CCC(c2nnc(-c3ccco3)o2)CC1 | 100.0* | -0.2
COc1ccc(CCN2C(=O)CSC2c2ccc(Cl)c(Cl)c2)cc1OC (stereo not drawn) | 100.0* | 4.3
O=C1CC(c2ccccc2O)CC2=C1C(c1ccccc1)n1ncnc1N2 (stereo not drawn) | -14.3 | -4.0
Clc1ccc(CN2CCCN(Cc3ccc(Cl)cc3)C2c2cccnc2)cc1 | nt | 1.8
O=C(c1ccc(-c2cccnc2)nc1)N1CCN(c2cccc(Cl)c2)CC1 | 75.9* | 0.9
SMILES | mHTT-CaM PPI inh | Pf apPOL block
COc1cc(OC)c2ccc(=O)oc2c1C(CCN1CCOCC1)c1ccc(N(C)C)cc1 (stereo not drawn) | 47.1 | -8.2
CC(=O)Nc1ccc(Nc2nc(-c3ccccn3)cs2)cc1 | 92.0* | -7.1
Cc1nc2ccc3nc(NC(=O)c4ccccc4Cl)sc3c2s1 | 72.0*! | -7.4
O=c1c(-c2ccc([N+](=O)[O-])cc2)coc2cc(Br)ccc12 | -3.0 | -8.7
CC(=O)c1c(C(C)=O)c(C)n(CCc2c[nH]c3ccccc23)c1C | 5.4 | -12.7
CC1=C(C)Cn2c(=S)c3ccccc3c(=S)n2C1 | 3.2 | nt
COc1ccc(OC)c(-c2cc3ccc(O)c(CN4CCCC4)c3oc2=O)c1 | -6.4 | 1.9
COc1cc(NC(=O)C2CC(c3ccc(F)cc3)=NO2)cc(OC)c1OC (stereo not drawn) | -3.0 | -3.6
COc1cccc(CNC(=O)N2CCCC3(C2)Nc2ccccc2NC3=NC(C)(C)C)c1 (stereo not drawn) | 68.7* | 3.9
COc1ccc(NCc2ccc(SC)cc2)cc1OC | 80.5* | 0.2
COc1cc(/C=C2\Sc3ccccc3C2=O)cc2sc(=O)oc12 | 13.0 | 0.2
CC(C)c1ccc(S(=O)(=O)NCCC2CCN(C(=O)c3ccc(F)cc3)CC2)cc1 | 37.4 | -1.0
O=C1CCCC2=C1C(c1ccc3c(c1)OCO3)n1nc(-c3cccc(Cl)c3)nc1N2 (stereo not drawn) | 18.8 | -2.2
COCCC1CCN(C(=O)c2ccccc2C(F)(F)F)CC1 | 4.7 | 0.0
NC(=S)N=Nc1c2nnnc2c(NNC(N)=S)c2n[nH][nH]c12 | 100.1* | nt
Cc1c(C(=O)O)cccc1-c1ccc(/C=C/[N+](=O)[O-])o1 | 3.0 | -11.5
O=C(CSc1nnc(-c2ccco2)c(-c2ccco2)n1)N1CCc2ccccc2C1 | 93.0* | 0.6
CC1=C(C(=O)Nc2ccc(Br)c(C)c2)C2(CCC(C)CC2)OC1=O (stereo not drawn) | 99.0* | 5.4
CCc1ccc(NC(=O)C2CCCN(c3nccnc3Oc3ccc(C)cc3)C2)cc1 (stereo not drawn) | -7.2 | -6.4
COc1ccccc1N1CCN(C(=O)C2CCCc3c2[nH]c2ccccc32)CC1 (stereo not drawn) | 58.8* | 5.7
Cc1cc(C(=O)Nc2nnc(-c3csc(C)n3)o2)c(C)o1 | 77.6* | 8.8
O=C1Nc2ccc(Br)cc2/C1=C/c1ccccc1Cl | 11.0 | -1.7
CCN(CC)S(=O)(=O)c1cc(C(=O)Nc2ccc([N+](=O)[O-])cc2)ccc1C | 3.1 | -0.3
Cc1cc(N)c(-n2cc3c(c2-c2ccccc2)c(=O)n(C)c(=O)n3C)cc1C | 13.0 | 81.8*
COc1ccc(C=C2Oc3c(CN4CCOCC4)c(O)cc(C)c3C2=O)cc1 | 35.4 | -14.2
SMILES | mHTT-CaM PPI inh | Pf apPOL block
CCN(CC)S(=O)(=O)c1ccc(-c2csc(=Nc3cccc(C)c3)n2CCCO)cc1 | 64.0* | 0.5
O=c1[nH]c(O)c(C=C2C=Nc3ccccc32)[nH]1 | nt | -17.8
COCCCNC(=O)C1CCN(c2cnn(Cc3ccccc3)c(=O)c2)CC1 | -2.4 | -0.7
Cc1nnc(NC(=O)C2CCCN(c3ccc(-n4ccnc4)nn3)C2)s1 (stereo not drawn) | -11.3 | -11.2
COc1cc(NC(=O)CSc2nc3nc(C)c(Cc4ccccc4C)c(C)n3n2)cc(OC)c1 | 16.0 | -7.9
O=C1C[C@H]2C=CCc3cccc(c32)CN1Cc1ccc(Cl)cc1 | 29.6 | -1.9
COC(CNC(=O)c1ccc2c(c1)ncn2-c1cccc(Cl)c1)OC | 5.0 | 9.1
CCCc1cc(C2CCCN2C(=O)c2c(F)cccc2Cl)no1 (stereo not drawn) | -9.2 | 0.8
O=C(CN1CCC(c2nc(-c3cccc(F)c3)no2)CC1)Nc1ccc2c(c1)OCCO2 | 15.3 | -5.9
CC(=O)N(C1=C(N2CCCCC2)C(=O)c2ccccc2C1=O)c1ccccc1C | 27.1 | -12.2
Cc1ccc(NC(=O)C2(S(=O)(=O)c3ccc(Cl)cc3)CC2)cc1F | -22.0 | 84.3*
Cc1cccc(-n2ncc3c(N4CCOCC4)ncnc32)c1 | 1.1 | 0.0
O=C(Nc1ccc(F)cc1)C1(S(=O)(=O)c2ccc(Cl)cc2)CC1 | -6.0 | -0.7
CCOc1cc(/C=C2\SC(=N)NC2=O)ccc1OCc1ccc(Br)cc1 | 34.0 | 3.3
Cc1ccc(C(O)CNC(=O)c2nc3ccccc3s2)o1 (stereo not drawn) | -5.0 | -9.1
O=C1CS(=O)(=O)C(c2ccccc2[N+](=O)[O-])N1c1ccc(Cl)c(Cl)c1 (stereo not drawn) | 16.0 | -5.2
O=C1C(=O)N(Cc2ccc(Cl)cc2)c2ccc(S(=O)(=O)N3CCOCC3)cc21 | 92.0* | 31.2
O=C(NC1CC2CC1CN2S(=O)(=O)c1cccs1)c1cccnc1 (stereo not drawn) | 5.2 | -7.0
